# Laboratory results: PubChem BioAssay AID1117319 (Southern Research Institute, 2015)
# Out of some 260,000 compounds screened, about 1,500 (0.58%) were called active. About 5% were inconclusive and are not listed. These entries were drawn from the full list. Entries with a potency or affinity are not part of this list. Values without a mark were called inactive.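 Rule for the calls: active = inhibition above a set limit at one or more doses, reproduced on every date tested; inconclusive = results disagree between test dates, or hit never tested in dose response; inactive = the rest.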
# Biological target: Virion infectivity factor (Human immunodeficiency virus type 1 group M subtype B (isolate BH10)) + Virion infectivity factor (Human immunodeficiency virus type 1 group M subtype B (isolate BRU/LAI)) + Virion infectivity factor (Human immunodeficiency virus type 1 group M subtype B (isolate PCV12)) + Virion infectivity factor (Human immunodeficiency virus type 1 group M subtype B (isolate HXB2)) + DNA dC->dU-editing enzyme APOBEC-3G (Homo sapiens) (UniProt P69720+P69721+P69722+P69723+Q9HC16)
# Experiment: HIV-1 Vif–A3G interaction blockers – biochemical, TR-FRET, GST-Vif 1-94, biotin-A3G peptide, dose response retest, primary screen (AID 1117319);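 note: Vif residues 1-94 fused to GST binding biotinylated APOBEC3G peptide 110-148; 0% = full assay without inhibitor and 100% = GST in place of GST-Vif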
# Conditions: TR-FRET GST-Vif / biotin-A3G peptide binding; stronger effect = higher value
row,Compound,inhibition [%]
1,O=S(=O)(Nc1cc(C(F)(F)F)ccc1N1CCOCC1)c1ccccc1,2.04
2,Cc1ccc(S(=O)(=O)Nc2cc(C(F)(F)F)ccc2N2CCOCC2)cc1,1.57
3,COc1ccc(NS(=O)(=O)c2cccc(C(=O)NCC3CCCO3)c2)cc1 (stereo unspecified),1.68
4,COc1ccccc1N1CCN(CC(=O)Nc2cccc(F)c2)CC1,-5.83
5,O=C(CN1CCCC1)Nc1ccc2c(c1)CCC2,-3.44
6,O=C(CN1CCN(Cc2ccccc2)CC1)Nc1ccc2c(c1)CCC2,-3.36
7,CC1CCN(CCNC(=O)c2ccc(NC(=O)C3CCCO3)cc2)CC1 (stereo unspecified),2.71
8,O=C(Nc1ccc2c(c1)CN(Cc1ccccc1O)CC2)C1CCCO1 (stereo unspecified),-4.54
9,O=C(O)c1ccc(NS(=O)(=O)c2cc(Cl)ccc2Cl)cc1O,3.01
10,CCc1ccc(CC)c(S(=O)(=O)Nc2ccc(O)c(C(=O)O)c2)c1,-4.21
11,O=C(Nc1ccc(Br)cc1)C1CCN(C(=O)c2ccc(F)cc2)CC1,-10.6
12,CCOC(=O)c1cnc(SCC(=O)OCC(=O)N(CC)C2CCS(=O)(=O)C2)nc1N (stereo unspecified),4.12
13,COc1cccc(NC(=O)CN(C)C(=O)/C=C/c2cn(Cc3ccccc3)nc2-c2cccnc2)c1,-9.6
14,O=C(Nc1ccc(F)cc1)C(c1ccccc1)N1CCN(S(=O)(=O)c2c(F)cccc2F)CC1 (stereo unspecified),22.6
15,Cc1ccc(S(=O)(=O)N2CCN(C(C(=O)Nc3ccc(F)cc3)c3ccccc3)CC2)cc1 (stereo unspecified),69.8
16,COC(=O)CCC(=O)OC1(C)C(=O)C=C2C=C(C3CC3)N(Cc3ccc(OC)cc3)C=C2C1=O (stereo unspecified),31.5
17,COc1ccc(N2C=C3C(=O)C(C)(OC(=O)CCc4ccccc4)C(=O)C=C3C=C2c2ccc(C#N)cc2)cc1 (stereo unspecified),11.3
18,COC(=O)CCC(=O)OC1(C)C(=O)C=C2C=C(C3CC3)N(CCCOC(C)C)C=C2C1=O (stereo unspecified),20.5
19,CC(C)OCCCN1C=C2C(=O)C(C)(OC(=O)CCc3ccccc3)C(=O)C=C2C=C1c1ccc(C#N)cc1 (stereo unspecified),12.3
20,O=[N+]([O-])c1ccc2nc(SCc3ccccc3Cl)sc2c1,2.57
21,CC(C)n1c(SCC(=O)N2c3ccccc3Sc3ccccc32)nc2c1c(=O)n(C)c(=O)n2C,1.71
22,Cc1ccc2cccc(SCC(=O)NCc3ccco3)c2n1,5.4
23,Cc1ccc(S(=O)(=O)N(C)c2ccc(C(=O)NCC(c3ccco3)N3CCCC3)cc2)cc1 (stereo unspecified),-9.74

row,Compound,inhibition [%]
1,CC(C)(C)c1ccc(/C=C/C(=O)N2CCc3ccccc3C2)cc1,7.01
2,Cc1ccc(/C=C/C(=O)N2CCc3ccccc3C2)cc1,0
3,CC12CCC(=O)C=C1CCC1C2C(O)CC2(C)C1CCC2(O)C(=O)COC(=O)COCC(=O)O (stereo unspecified),0.66
4,COc1ccccc1NC(=O)c1ccc(NC(=O)c2cc3c(s2)CCC3)cc1,-2.47
5,CNC(=O)COC(=O)c1cc2c(s1)CCCC2,0.25
6,Cc1c(/C=N/O)c2ccccn2c1C(=O)c1ccc(F)cc1,-0.95
7,CC(C)C1CC(C(F)(F)F)n2nc(C(=O)O)cc2N1 (stereo unspecified),7.12
8,Cc1cc(C)nc(SCc2nnc(SCC(=O)Nc3nc(-c4ccccc4)cs3)n2C)n1,-21.4
9,Cc1ccc(N2CCN(c3ccc(C)cc3)C2c2cccnc2)cc1,-3.62
10,Cc1ccc(N2CCN(c3ccc(C)cc3)C2c2ccncc2)cc1,13.1
11,N#CCCN(C(=O)COC(=O)c1cc(S(=O)(=O)N2CCOCC2)ccc1Cl)c1ccc(F)cc1,-1.91
12,CC(=O)Nc1ccc2nc(NC(=O)CS(=O)(=O)c3ccccc3)sc2c1,5.59
13,Cc1ccc(NS(=O)(=O)c2c(C)[nH]c(=O)[nH]c2=O)cc1C,0.84
14,Cc1[nH]c(=O)[nH]c(=O)c1S(=O)(=O)Nc1cccc(C(F)(F)F)c1,-6.82
15,Cc1ccc(C)c2[nH]c(=O)c(CCNC(=O)c3cc4ccccc4o3)cc12,24.9
16,O=C(Cc1ccccc1)NC1CCN(C(=O)c2ccc([N+](=O)[O-])cc2)CC1,-1.3
17,CCOc1ccccc1CN1CCN(Cc2csc(C(C)=O)c2)CC1CCO (stereo unspecified),3.88
18,Nc1nonc1C(=O)N/N=C/c1ccc(-c2cccc([N+](=O)[O-])c2)o1,-3.49
19,Cc1cc([N+](=O)[O-])c(C)cc1-c1ccc(/C=N/NC(=O)Cn2nnnc2N)o1,9.49
20,C=CCN1C(=O)C(CC(=O)Nc2ccc(C)cc2)SC1=Nc1c(C)n(C)n(-c2ccccc2)c1=O (stereo unspecified),4.69
21,O=C(Cc1c(F)cccc1Cl)NCc1cccnc1,-4.5
22,CC(=O)Nc1ccc(OCC(O)CN2CCN(c3ccc(Cl)cc3)CC2)cc1 (stereo unspecified),22.8
23,CC1(C)NC(=O)N(CCSc2ccc(Cl)cc2)C1=O,-1.11

row,Compound,inhibition [%]
1,Cc1ccc(SCCCCN2C(=O)NC(C)(C)C2=O)cc1,-3.51
2,CCc1cccc(CC)c1NC(=O)C(NS(=O)(=O)c1cccs1)c1ccccc1 (stereo unspecified),9.9
3,CCOC(=O)C1=C(COC(=O)c2ccc(Cl)nc2)NC(=O)NC1C (stereo unspecified),5.43
4,O=C(O)CCCCCCCCCCC1CCC(O)C1O (stereo unspecified),-4.99
5,CC1NC(=O)NC1CCCCC(=O)O (stereo unspecified),3.51
6,CC(=O)N(c1ccccc1C)c1ccccc1C,-4.05
7,CSCCC(NC(=O)c1ccccc1)C(=O)NCCCSc1ccccc1 (stereo unspecified),-3.49
8,O=C(CCC1CCCC1)NNC(=O)c1ccccc1O,-4.22
9,CC(C)NS(=O)(=O)c1ccc(OCC(=O)NCCC2=CCCCC2)cc1,2.83
10,COc1ccc(CCNC(=O)COc2ccc(S(=O)(=O)N3CCCC3)cc2)cc1,-4.34
11,Cc1nnc(SCC(=O)N2CCN(S(=O)(=O)c3ccccc3)CC2)s1,-8.25
12,CCc1ccc(/C=N/n2c(C3CCCCC3)n[nH]c2=S)cc1,-5.47
13,CC(C)(CO)NCc1cc(Br)ccc1OCc1ccccc1,-4.77
14,CCC1=NN2C(=N)/C(=C\c3ccc(OCCOc4ccc(NC(C)=O)cc4)c(OC)c3)C(=O)N=C2S1,-0.34
15,COc1ccc(C(=O)c2ccc(OC)cc2O)c(O)c1,4.6
16,COc1ccc(OC)c(N)c1,14.5
17,CCOC(=O)Cc1ncccc1C(=O)Nc1ccc(Oc2ccccc2)cc1,-1.5
18,COc1ccc(C(=O)NCc2nnc(SCC(=O)Nc3nc4ccc(C)cc4s3)o2)cc1OC,9
19,COc1ccc(C(=O)NCc2nnc(SCC(=O)Nc3nc4ccccc4s3)o2)cc1OC,0.33
20,Cc1ccc(CSc2nc3ccncc3n2CC(=O)Nc2cc(C)cc(C)c2)cc1,-48.6
21,Cc1sc2ncnc(SCC(=O)NC(=O)NCc3ccco3)c2c1C,-3.92
22,Cc1sc2ncnc(NCc3ccco3)c2c1C,23.1
23,COc1ccc2c(c1)CC(C1(O)C(=O)N(C)c3ccccc31)C2=O (stereo unspecified),-5.17

row,Compound,inhibition [%]
1,Cc1ccc(NC(=O)Nc2ccc3c(c2)nc(C)n3C)cc1,66.9
2,CC(=O)c1ccc(NC(=O)Nc2ccc3c(c2)nc(C)n3C)cc1,11.4
3,COc1ccc(NC(=O)CN(C)C(=O)CSc2nc3ccccc3s2)cc1,-0.85
4,Cc1ccc(-n2nc3c(c2NC(=O)c2ccc(Br)o2)CSC3)c(C)c1,17
5,Cc1ccccc1-n1nc2c(c1NC(=O)c1ccc(Br)o1)CSC2,17.6
6,COc1ccc(NC(=O)COC(=O)c2ccc(S(=O)(=O)N3CC(C)CC(C)C3)cc2)cc1OC (stereo unspecified),0.85
7,CC(=O)Nc1ccc(S(=O)(=O)Nc2nc3ccccc3nc2Nc2ccc(O)cc2)cc1,-3.02
8,CC(=O)Nc1ccc(Nc2nc3ccccc3nc2NS(=O)(=O)c2ccccc2)cc1,17.2
9,CC(=O)Nc1ccc(S(=O)(=O)Nc2nc3ccccc3nc2Nc2cccc(O)c2)cc1,6.78
10,CC(=O)Nc1ccc(S(=O)(=O)Nc2nc3ccccc3nc2Nc2ccc(S(N)(=O)=O)cc2)cc1,23.8
11,Cc1ccc(NC(=O)CS(=O)(=O)c2c[nH]c3ccccc23)c(C)c1,-0.62
12,COCCNC(=S)N/N=C(\C)CCc1ccc2c(c1)OCO2,3.32
13,COc1cccc(NC(=S)NC(=O)/C=C/c2ccco2)c1,28.1
14,O=C(/C=C/c1ccco1)NC(=S)Nc1ccccc1,10.3
15,Cc1cc(C(=O)NNC(=O)/C=C/c2ccccc2Cl)c(C)o1,-12.6
16,Cc1cc(NC(=O)/C=C/c2ccco2)ccc1NC(=O)c1ccccc1,11.7
17,Cc1ccc(O)c(NC(=S)NC(=O)/C=C/c2ccco2)c1,-4.52
18,CC(=O)c1ccc(NC(=S)NC(=O)/C=C/c2ccco2)cc1,9.46
19,COc1ccc(/C=C/C(=O)NNC(=O)c2cc(C)oc2C)cc1,1.71
20,O=C(/C=C/c1ccco1)Nc1ccccc1C(=O)Nc1cccc(C(=O)O)c1,30.8
21,COc1cc(OC)cc(C(=O)NCC(=O)OCc2nc3ccccc3s2)c1,5.21
22,COC(=O)C(NC(=O)c1ccccc1)(Nc1cc(C)cc(C)n1)C(F)(F)F (stereo unspecified),-5.13
